Reference: PubChem BioAssay (Tox21)
Records with an inconclusive call do not appear. Where a call stands in place of a potency, no number is given. Where a structure was tested more than once in an assay, its records may differ in their call. The source made the active and inactive calls. Calls come from the whole dose curve.
Potency is the fitted concentration of half-maximal effect.

Assay: qHTS assay to identify small molecule agonists of the endoplasmic reticulum stress response signaling pathway - cell viability counter screen (AID 1159517); note: nearly all actives have a fitted effect of over 50% in size
Conditions: ESRE-bla HeLa viability, CellTiter-Glo luminescence, 5 h; series mostly up to 61 µM
Excerpt: U.S. Tox21 Program National Center for Advancing Translational Sciences [NCATS] NIH Chemical Genomics Center [NCGC] U.S. Environmental Protection Agency [EPA] National Institutes of Environmental Health Sciences [NIEHS] National Toxicology Program [NTP] U.S. Food and Drug Administration [FDA] Tox21 Assay Overview: Endoplasmic Reticulum (ER) plays an important role in cellular signaling, protein folding/maturation, stress response, lipid biosynthesis, calcium storage and release etc. Under stress conditions, proteins in ER misfold or unfold, and leading to the expression of ER stress responsive genes. ER stress has been associated with a variety of pathophysiological conditions such as cancer, inflammation, neurodegenerative diseases, diabetes, ischemic heart disease etc. To identify the compounds that induce ER stress response, an ER stress reporter cell line, CellSensor ESRE-bla HeLa (Life Technologies, Carlsbad, CA) containing a beta-lactamase reporter gene under control of the Endoplasmic reticulum Stress Response Element (ESRE) was used to screen Tox21 10K compound library. The cytotoxicity of the Tox21 compound library against the ESRE-bla HeLa cell line was tested in parallel by measuring cell viability using the CellTiter-Glo assay in the same wells.
Tox21 Assay Protocol Summary: ESRE-bla HeLa cells were dispensed at 1,500 cells/6 uL of assay medium per well into black wall/clear-bottom 1536-well plates using a Multidrop Combi (ThermoFisher Scientific, Waltham, MA) dispenser. After the assay plates were incubated at 37 C and 5% CO2 for an overnight, 23 nL of compounds dissolved in DMSO, positive controls or DMSO only was transferred to the assay plate by a Pintool station (Kalypsys, San Diego, CA). The assay plates were incubated at 37 C and 5% CO2 for 5 hr. One uL of LiveBLAzer B/G FRET substrate (Life Technologies) was added using a FRD (Flying Reagent Dispenser, Aurora Discovery, San Diego, CA) and the plates were incubated at room temperature for 2 hr. Fluorescence intensity (405 nm excitation, 460 nm and 530 nm emissions) was measured using an Envision plate reader (PerkinElmer, Shelton, CT). For cytotoxicity, 4 ul/well of CellTiter-Glo reagent was added into the assay plates using an FRD. After 30 min incubation at room temperature, the luminescence intensity was measured using a ViewLux plate reader (PerkinElmer).
In the case of `C[C@H]1CCCC(=O)CCC/C=C/c2cc(O)cc(O)c2C(=O)O1`, the Potency is reported as 47.2 µM (active) and inactive. With `CC(C)N(Cc1ccccc1)C(=O)C(C)(C)C` the Potency was “inactive”. In the case of `O=C(O)CBr`, the Potency is reported as “inactive”. With `CCOC(=O)CCl` the Potency was “inactive”. With `C[C@H](CN1CCOCC1)C(C(=O)N1CCCC1)(c1ccccc1)c1ccccc1` the Potency was “inactive”. For `CCNc1nc(NCC)nc(SC)n1`, the Potency was “inactive”. With `CCC(=O)c1ccc(Cl)cc1` the Potency was “inactive”. For `CCOc1cc(OP(=S)(OC)OC)nc(CC)n1`, the Potency was “inactive”. For `O=[N+]([O-])c1cccc(CCl)c1`, the Potency was “inactive”. In the case of `Cn1c(N)nc2c3cccnc3ccc21`, the Potency is reported as “inactive”. For `C=CCc1cc(OC)c2c(c1)OCO2`, the Potency was “inactive”. With `C=CCCC#N` the Potency was “inactive”. With `COc1ccc(CN2CCNCC2)c(OC)c1OC` the Potency was “inactive”. In the case of `C#CC(C)(C)O`, the Potency is reported as “inactive”. In the case of `[P]#[In]`, the Potency is reported as “inactive”. With `O=C(NC(=O)c1c(F)cccc1F)Nc1cc(Cl)c(F)c(Cl)c1F` the Potency was “inactive”. For `C=C1C[C@@H]2[C@H](CC[C@]3(C)C(=O)CC[C@@H]23)[C@@]2(C)C=CC(=O)C=C12`, the Potency was “inactive”. For `CCOC(=O)CC(SP(=S)(OC)OC)C(=O)OCC` (stereo not given), the Potency was “inactive”. For `COC(=O)c1ccc(CBr)cc1`, the Potency was “inactive”. For `S=C=S`, the Potency was “inactive”. With `COC[C@@H](NC(C)=O)C(=O)NCc1ccccc1` the Potency was “inactive”. For `CN(CCO)CCO`, the Potency was “inactive”. With `CCC(CC)(CNC(=O)CCCO)c1cccc(OC)c1` the Potency was “inactive”. For `CCCCCCCC(=O)Cl`, the Potency was “inactive”. In the case of `CC(C)(N)Cc1ccc(Cl)cc1`, the Potency is reported as “inactive”. For `BrCCc1ccccc1`, the Potency was “inactive”. With `Cc1ccc2cc(C)ccc2c1` the Potency was “inactive”. In the case of `O=S1(=O)OCCO1`, the Potency is reported as “inactive”. With `O=C(O)C(Cl)Br` (stereo not given) the Potency was “inactive”. In the case of `CCN[C@@H](C)Cc1ccccc1`, the Potency is reported as “inactive”. With `CC#Cc1cc(C)nc(Nc2ccccc2)n1` the Potency was “inactive”. For `BrCc1ccc(Br)cc1`, the Potency was “inactive”. In the case of `CCN(CCO)CCn1c(Cc2ccccc2)nc2c1c(=O)n(C)c(=O)n2C`, the Potency is reported as “inactive”. In the case of `CCCOC(=O)Cc1ccc(OCC(=O)N(CC)CC)c(OC)c1`, the Potency is reported as “inactive”. For `Cn1c(CCCC(=O)O)nc2cc(N(CCCl)CCCl)ccc21`, the Potency was “inactive”. With `CON(C)C(=O)Nc1ccc(Br)cc1` the Potency was “inactive”. In the case of `CCN[C@@H](C)Cc1cccc(C(F)(F)F)c1`, the Potency is reported as “inactive”. With `CCCCS(=O)(=O)Cl` the Potency was “inactive”. In the case of `O=c1[nH]oc2c1CCNC2`, the Potency is reported as “inactive”. For `Cc1ccc(S(=O)(=O)N[C@@H](CCCCN)C(=O)CCl)cc1`, the Potency was “inactive”.
